Experimental data: the supplement of paper PMC6522484
± gives the standard deviation of the averaged measurements.

Assays:
DLD1 [1] = test: cell viability (CellTiter-Glo) relative to plate median (fraction of plate median); higher = more viable cells; conditions: 5 µM; treatment time 24 h; reporter: 7TFP
Procedure, shortened: (§1)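 Colorectal cancer cell lines stably carrying lentiviral TCF/Wnt firefly luciferase reporters (7TFP or TCF4/Wnt) were plated in 384-well plates and, 24 h later, given library compounds at a final 5 µM for 24 h. Firefly luciferase or CellTiterGlo luminescence was read on parallel plates with a Tecan F500 reader. Each well's signal was normalised to the plate median in webcellHTS2 (additive, without log transformation). Values are the mean of two independent replicates.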

HCT116 = test: as above; conditions: 5 µM; treatment time 24 h; reporter: TCF4/Wnt
Procedure, shortened: as §1

SW480 [2] = test: as above; conditions: 5 µM; treatment time 24 h; reporter: 7TFP
Procedure, shortened: as §1

DLD1 [3] = test: TCF/Wnt firefly luciferase reporter signal relative to plate median (fraction of plate median); higher = higher Wnt reporter signal; conditions: 5 µM; treatment time 24 h; reporter: 7TFP
Procedure, shortened: as §1

SW480 [4] = test: as above; conditions: 5 µM; treatment time 24 h; reporter: 7TFP
Procedure, shortened: as §1

SMILES | cell viability (DLD1 [1]) | cell viability (HCT116) | cell viability (SW480 [2]) | TCF/Wnt firefly luciferase reporter signal (DLD1 [3]) | TCF/Wnt firefly luciferase reporter signal (SW480 [4])
O=C(/C=C/c1ccc(O)cc1)c1ccc(O)cc1O | 0.97 ± 0.012 | 1.03 ± 0.08 | 0.968 ± 0.0099 | 1 ± 0.15 | 0.862 ± 0.076
COc1ccc(-c2cc(C(F)F)nn2-c2ccc(S(N)(=O)=O)cc2)cc1F | 0.869 ± 0.086 | 1.01 ± 0.014 | 1.04 ± 0.057 | 0.983 ± 0.025 | 0.995 ± 0.078
COc1cc(-c2coc3cc(OC)c(OC)c(OC)c3c2=O)cc(OC)c1OC | 1.04 ± 0.08 | 1.18 ± 0.14 | 1.07 ± 0.064 | 1.05 ± 0.1 | 1.1 ± 0.028
O=c1c(O)cc([C@H]2Oc3cc(O)cc(O)c3C[C@H]2O)cc2c([C@H]3Oc4cc(O)cc(O)c4C[C@H]3O)cc(O)c(O)c12 | 0.934 ± 0.033 | 1.01 ± 0.02 | 0.966 ± 0.02 | 0.949 ± 0.044 | 1.04 ± 0.1
COc1cc(-c2oc3cc(O)ccc3c(=O)c2O)ccc1O | 1.03 ± 0.014 | 1.12 ± 0.078 | 1.055 ± 0.0071 | 1 ± 0.098 | 1.07 ± 0.035
CC1CCC(NC(=O)N(CCCl)N=O)CC1 (stereo not given) | 1.01 ± 0.059 | 1.02 ± 0.071 | 1.015 ± 0.0071 | 1.08 ± 0.035 | 1.16 ± 0.028
CN1CCCC(n2nc(Cc3ccc(Cl)cc3)c3ccccc3c2=O)CC1 (stereo not given) | 1.01 ± 0.021 | 1.015 ± 0.0071 | 1.045 ± 0.0071 | 1.17 ± 0.17 | 1.06 ± 0.057
CC(=O)N[C@@H](Cc1c[nH]c2ccccc12)C(=O)O | 0.953 ± 0.0014 | 0.955 ± 0.093 | 0.985 ± 0.021 | 0.905 ± 0.1 | 0.961 ± 0.016
C[C@]12CC[C@@H](O)C[C@H]1CCc1ccccc12 [3alpha-HYDROXY-4,4-BISNOR-8,11,13-PODOCARPATRIENE] | 1.03 ± 0.08 | 1.01 ± 0.27 | 1.03 ± 0.014 | 0.971 ± 0.022 | 1.15 ± 0.064
O=C(Nc1ccc([N+](=O)[O-])cc1Cl)c1cc(Cl)ccc1O | 0.764 ± 0.05 | 0.614 ± 0.13 | 0.779 ± 0.3 | 0.92 ± 0.064 | 0.964 ± 0.22
O=c1c2ccccc2oc2ccccc12 | 0.986 ± 0.016 | 0.98 ± 0.043 | 0.98 ± 0.029 | 0.985 ± 0.036 | 0.916 ± 0.03
C[C@@H]1CCCCCCCCC[C@H](OC(=O)CCC(=O)O)C(=O)/C=C/C(=O)O1 | 1.03 ± 0.05 | 1.09 ± 0.11 | 1.02 ± 0.028 | 1.17 ± 0.05 | 1.09 ± 0.014
CCCCCCCCCCCC1=C(O)C(=O)C=C(O)C1=O | 1.01 ± 0.06 | 1.12 ± 0.071 | 0.9665 ± 0.00071 | 1.1 ± 0.028 | 1.075 ± 0.0071
O=C([O-])c1ccccc1O.[Na+] | 1.06 ± 0.035 | 1.02 ± 0.077 | 1.07 ± 0.028 | 1.04 ± 0.09 | 1.02 ± 0.014
